This is an account of results in PubChem BioAssay (NCI).

This is part of a sample that, as a whole, favours compounds with a hit. Of some 83,000 tested, about 20% had one in any assay.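 Testing used 96-well plates and a 48-hour single-concentration exposure. Example: -40 means 40% of the starting cells died.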 Activity calls are given as the source filed them. How the source made its calls: active means growth percent below 10; inactive means the rest.

This assay concerns HOP-92 NSCLC. As to the kind of experiment: NCI-60 one-dose screen, 48 h (100 = growth as untreated, 0 = no growth, -100 = all killed). As to conditions: 10 µM unless noted.
For `O=C1c2cc3c(cc2-c2c1c1cc(Cl)c(Cl)cc1c(=O)n2CCCn1ccnc1)OCO3`, the growth was 29.5% (inactive).

`CCCCCCCCOC(=O)CC[C@@H](C)[C@H]1CC[C@H]2[C@@H]3[C@H](OC(=O)CCN)C[C@@H]4C[C@H](OC(=O)CCN)CC[C@]4(C)[C@H]3C[C@H](OC(=O)CCN)[C@]12C`: the growth is 40.7% (inactive).

For the compound `COc1ccc(-c2cnoc2-c2cc(OC)c3c(c2)OCCO3)cc1`, the growth was 31% (inactive).

On to `Cc1nn(-c2ccccc2)c2nc(C)n(-c3ccc(Br)cc3)c(=O)c12`, for which the growth was 56.3% (inactive).

Regarding `CCN(CC)CC(C)(C)C(=O)/C=C/c1ccccc1`, the growth is 34.7% (inactive).

Take `Cc1ccc2cnc(N)c(C#Cc3cncc(C(=O)Nc4ccc(CN5CCN(C)CC5)c(C(F)(F)F)c4)c3)c2c1`: the growth is -80.9% (active).

Regarding `C[C@H](CCC(=O)O)[C@H]1CC[C@H]2[C@@H]3CC[C@@H]4/C(=C\c5ccco5)C(=O)/C(=C\c5ccco5)C[C@]4(C)[C@H]3CC[C@]12C`, the growth was 106% (inactive).

With `COc1ccc(-c2cc(-c3ccc(N(C)C)cc3)nc(NC(=O)c3ccncc3)n2)cc1`, the growth is 62.8% (inactive).

Regarding `COc1ccc2c(c1)C(=O)/C(=C/c1cccc(OCC(=O)Nc3nc4c(s3)CCCC4)c1)O2`, the growth is -74.8% (active).

With `Cc1nc2sc(C(=O)Nc3cccc4c3OCCO4)c(N)c2cc1C(C)O` (configuration not stated), the growth is 49.6% (inactive).

In the case of `CCCCCCNC(=O)Oc1ccc(/C(=C(\C)c2ccccc2)c2ccc(OCCN(CC)CC)cc2)cc1`, the growth was 39.1% (inactive).

For `O=[N+]([O-])c1c(F)cccc1Nc1cccc(F)c1`, the growth was 94.6% (inactive).
